The text below walks through data of PubChem BioAssay AID493206 (National Center for Advancing Translational Sciences (NCATS), 2011).

Values joined by “and” are separate entries in the source; they are usually repeats but may differ in a detail not shown here. Equal values may be shown once. Records with an inconclusive call do not appear. Active and inactive are the calls of the source. The call rests on the fitted dose curve; in most records, active means well fitted inhibition curve with a large enough effect; inconclusive means small, poorly fitted or top-dose-only effect; inactive means flat fitted curve, though single readings scatter.

For the assay, the target named is Dual specificity tyrosine-phosphorylation-regulated kinase 1A (Homo sapiens) (UniProt Q13627). Description: Assay for Inhibitors of Dual-Specificity Tyrosine-(Y)-Phosphorylation Regulated Kinase 1A (Kinase-Glo assay): round 2 SAR. The conditions noted are these: recombinant DYRK1A, Kinase-Glo ATP depletion luminescence; series mostly up to 76.9 µM; activity, negative = inhibition: at the top concentration. An excerpt: NIH Molecular Libraries Probe Production Centers Network [MLPCN] NIH Chemical Genomics Center [NCGC] MLPCN Grant: 1R03MH084827-01 PI Name: Tom Misteli NCGC Assay Overview: The CMGC group of protein kinases which includes CDK-like kinases (Clk) and Dyks are essential kinases found in all eukaryotes. Clks have been implicated to play a role in the regulation of alternative splicing; while Dyrks, in particular over expression of Dyrk1A, has been linked to diseases as Down syndrome (DS; OMIM 190685) and Alzheimer disease (AD; OMIM 104300). Among the members of the CMGC group, the Clks and the Dyrks are very closely related therefore to determine validity and selectivity of an active compound observed in the CLK4 qHTS screen (AID:1770), a bioluminescent counter-screen against Dyrk1A was developed. In addition, potent and selective compounds against Dyrk1A were identified to further assess the role of this enzyme in DS and AD. Dyrk1A (Invitrogen, cat # PV3785) was assayed using ATP and DYRKtide (AnaSpec, cat# 62698) as substrates. Promega Kinase-Glo (cat# V6712) technology was used to detect the residual ATP following kinetic reaction. The Kinase-Glo Plus contains Ultra-Glo [5] luciferase and D-luciferin which generates a bioluminescence signal from the remaining ATP. No enzyme and harmine (Sigma, cat # 286044-1G), a compound shown to inhibit Dyrks were used as a positive control; while DMSO treatment was used as a negative control.
NCGC Assay Protocol Summary: Two uL/well of substrate solution (8uM Dyrktide, 2uM ATP, 25mM Tris-HCl pH 7.5, 10mM MgCl2 , 0.5mM EGTA, 5mM cystein, 0.01% Triton X-100 final concentration) was dispensed into 1536-well assay plates (Greiner, solid white, medium-binding plates) with Aurora Discovery BioRAPTR Flying Reagent Dispenser (FRD, Beckton-Dickenson). Compound solution (23 nL) was transferred to the assay plate using Kalypsys pin tool equipped with a 1536-pin tool. One uL/well enzyme solution (5nM Dyrk1A, 25mM Tris-HCl pH7.5, 10mM MgCl2, 0.5mM EGTA, 5mM cystein, 0.01% Triton X-100 final concentration) was then added using FRD yielding a total kinase reaction volume of 3uL/well. After 2 hours of room temperature incubation, 3uL Kinase-Glo detection reagent was added for a final assay volume of 6uL/well. The plates were spun for 30 seconds (1000 rpm) and incubated at ambient temperature for 2 minutes followed by a luminescence read using Perkin Elmer ViewLux plate reader at 3 seconds exposure time and 2x binning.
A general note: In Kinase-Glo more light means more ATP remaining.
For the compound `Cc1cccc(CNc2ncnc3ccc(-c4ccoc4)cc23)c1`, the Potency was 3.68 µM (active).

In the case of `c1nc(N2CCOCC2)c2cc(-c3ccc4c(c3)OCO4)ccc2n1`, the Potency is 1.46 µM (active).

Regarding `Cc1csc(CNc2ncnc3ccc(-c4ccc5c(c4)OCCO5)cc23)c1`, the Potency is 1.64 µM (active).

For the compound `Cc1cccc(CNc2ncnc3ccc(-c4cccnc4)cc23)c1`, the Potency was 29.2 µM (active).

Take `O=C(O)c1ccc(-c2ccc3ncnc(NCC4CCCO4)c3c2)o1` (stereo not given): the Potency is 23.2 µM (active).

In the case of `Cc1csc(CNc2ncnc3ccc(-c4ccc(C(=O)O)o4)cc23)n1`, the Potency is 14.6 µM (active).

In the case of `c1nc(N2CCNCC2)c2cc(-c3ccc4c(c3)OCO4)ccc2n1`, the Potency was 5.19 µM (active).

Consider `Cc1ccc(CNc2ncnc3ccc(-c4ccc(C(=O)O)o4)cc23)o1`, for which the Potency is 10.4 µM (active).

Turning to `CN(CC1CCCCO1)c1ncnc2ccc(-c3ccc4c(c3)OCO4)cc12` (stereo not given), the Potency is 0.292 µM (active).

As to `c1csc(CNc2ncnc3cc(-c4ccc5c(c4)OCO5)ccc23)c1`, the Potency was 26 µM (active).

Take `Clc1ccccc1-c1ccc2ncnc(NCc3cccnc3)c2c1`: the Potency is 26 µM (active).

On to `CN(CCc1ccco1)c1ncnc2ccc(-c3ccc4c(c3)OCO4)cc12`, for which the Potency is 0.292 µM (active).

Take `CC(Nc1ncnc2ccc(-c3ccc4c(c3)OCO4)cc12)c1ccco1` (stereo not given): the Potency was 0.582 µM (active).

Take `c1nc(NCC2CCCCC2)c2cc(-c3ccc4c(c3)OCO4)ccc2n1`: the Potency is 0.26 µM (active).

Turning to `CN(Cc1ccco1)c1ncnc2ccc(-c3ccoc3)cc12`, the Potency is 0.207 µM (active).

Consider `O=C(O)c1ccc(-c2ccc3ncnc(N4CCOCC4)c3c2)o1`, for which the Potency was 26 µM (active).

In the case of `CCNC(=O)c1ccc(-c2ccc3ncnc(NCc4ccc(C)o4)c3c2)o1`, the Potency is 9.23 µM (active).

Consider `CCCNc1ncnc2ccc(-c3ccc4c(c3)OCO4)cc12`, for which the Potency was 0.184 µM (active).

Turning to `c1cncc(-c2ccc3ncnc(NCc4cccs4)c3c2)c1`, the Potency is 23.2 µM (active).

For `Fc1cccc(CNc2ncnc3ccc(-c4ccc5c(c4)OCO5)cc23)c1`, the Potency was 0.463 µM (active).

As to `COc1cccc(Nc2ncc3nc(-c4cn(C)c5ccccc45)c(=O)n(CCC#N)c3n2)c1`, the “activity, negative = inhibition” value was -13.8% (inactive).

For the compound `Cc1ccc(CNc2ncnc3cc(-c4ccc5c(c4)OCO5)ccc23)o1`, the Potency was 23.2 µM (active).

As for `CC(O)c1ccc(-c2ccc3ncnc(NCCc4cnc[nH]4)c3c2)o1` (stereo not given), the Potency is 23.2 µM (active).

Turning to `c1nc(NCc2ccc3c(c2)OCO3)c2cc(-c3ccc4c(c3)OCCO4)ccc2n1`, the Potency is 4.12 µM (active).

Regarding `Cc1ccc(CN(C)c2ncnc3ccc(-c4ccc(CO)o4)cc23)o1`, the Potency is 0.823 µM (active).

`CS(=O)(=O)CCNCc1ccc(-c2ccc3ncnc(Nc4ccc(OCc5cccc(F)c5)c(Cl)c4)c3c2)o1`: the “activity, negative = inhibition” value was -4.73% (inactive).

For the compound `Cc1ccsc1CN(C)c1ncnc2ccc(-c3ccc([C@@H](C)O)o3)cc12`, the Potency is 3.68 µM (active) and 1.46 µM (active) and 1.04 µM (active).

Take `COc1cccc(-c2ccc3ncnc(NCc4cccc(F)c4)c3c2)c1`: the Potency is 4.63 µM (active).

In the case of `Cc1csc(CNc2ncnc3ccc(-c4ccc5c(c4)OCO5)cc23)c1`, the Potency is 0.463 µM (active).

Regarding `Cc1cccc(CNc2ncnc3ccc(-c4ccc5c(c4)OCCO5)cc23)c1`, the Potency was 3.68 µM (active).

As to `COc1cccc(-c2ccc3ncnc(NCc4cccc(C)c4)c3c2)c1`, the Potency is 8.23 µM (active).

For `Cn1ccc2cc(-c3ccc4ncnc(NCc5ccc6c(c5)OCO6)c4c3)ccc21`, the “activity, negative = inhibition” value is -10.9% (inactive).

As for `c1cncc(CNc2ncnc3ccc(-c4ccoc4)cc23)c1`, the Potency was 9.23 µM (active).

Turning to `Cc1ccc(CNc2ncnc3ccc(-c4ccc([C@@H](C)O)o4)cc23)o1`, the Potency was 26 µM (active) and 16.4 µM (active) and 23.2 µM (active).

In the case of `OCc1ccc(-c2ccc3ncnc(N4CCOCC4)c3c2)o1`, the Potency was 16.4 µM (active).

For `CC(=O)c1ccc(-c2ccc3ncnc(NCc4ccc(C)o4)c3c2)o1`, the Potency was 5.82 µM (active).

Consider `c1coc(CNc2ncnc3ccc(-c4ccc5c(c4)OCO5)cc23)c1`, for which the Potency was 0.207 µM (active).

Turning to `CCNC(=O)c1ccc(-c2ccc3ncnc(NCCc4cnc[nH]4)c3c2)o1`, the Potency is 11.6 µM (active).

As to `CN1CCN(c2ncc3nc(-c4cn(C)c5ccccc45)c(=O)n(Cc4cccs4)c3n2)CC1`, the “activity, negative = inhibition” value is -6.07% (inactive).

With `c1nc(NCc2ccc3c(c2)OCO3)c2cc(-c3ccoc3)ccc2n1`, the Potency was 18.4 µM (active).
